Measured values as given in PubChem BioAssay AID977606 (Broad Institute, 2014).
Out of some 1,500 compounds screened, about 430 (29%) were called active. No rule for the calls is given here. The list is a sample of the results. Measured potencies and affinities stand elsewhere.

Test: glucose-independent GLuc insulin release activation – cell-based, INS-1E, Gaussia luciferase, luminescence, cherry-pick, counter-screen for glucose-dependent insulin secretion activators, dose response (AID 977606);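 also: 0% = median of neutral control wells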
Conditions: INS-1E Gaussia luciferase insulin secretion, no glucose, 100% = twice neutral-control luminescence; series mostly up to 35 µM; activation: at the top concentration

Compound | activation
COc1ccc(CCN=C(N)NS(=O)(=O)c2ccc(C)c(C)c2)cc1OC | 5.18% (inactive)
CC1CC(C)CN(CC(O)COCc2ccccc2F)C1 (configuration not stated) | -3.98% (inactive)
O=C(N1CCOCC1)N1CCN(c2ccccn2)CC1 | 11.2% (inactive)
CCN(Cc1ccncc1)C(=O)c1cccc(S(=O)(=O)N2CCCCC2)c1 | 7.23% (inactive)
COc1ccc(N2CCN(C(c3cccs3)C(C)NC(=O)C(=O)N3CCOCC3)CC2)cc1 (configuration not stated) | 49.4% (inactive)
CC(NC1CCN(Cc2ccccc2)CC1)c1ccc(F)cc1 (configuration not stated) | -0.389% (inactive)
O=C(NNC1CCN(Cc2ccccc2)CC1)c1ccccc1 | -7.54% (inactive)
CN(Cc1ccc(OCC(O)CN(C)Cc2ccccc2)cc1)Cc1nccn1C (configuration not stated) | 6.67% (inactive)
CC(Oc1ccccc1Cl)C(=O)Nc1ccc(S(=O)(=O)Nc2nccs2)cc1 (configuration not stated) | 2.94% (inactive)
CCNc1nc(NC(C)CC)nc(ON=C(C)C)n1 (configuration not stated) | 7.53% (inactive)
O=C(O)COc1ccc2c3c(c(=O)oc2c1)CCC3 | 2.84% (inactive)
Cc1cc(=O)oc2c3c(cc(OCC(=O)NC(C)C)c12)OC(C)(C)CC3 | 2.56% (inactive)
O=c1[nH]c2ccccc2nc1-c1nnnn1C1CCCC1 | 11.3% (inactive)
CCOc1ccc(OCCC(=O)N(CC)CC(=O)NCc2cccs2)cc1 | -7.63% (inactive)
CC(O)c1nc2ccccc2n1C1CCCCC1 (configuration not stated) | -9.74% (inactive)
COc1ccc(N2C(=O)CC(Sc3nc(C)cc(C)c3C#N)C2=O)cc1 (configuration not stated) | -7.36% (inactive)
COc1cc(C(=O)Nc2cc(C(F)(F)F)ccc2N2CCOCC2)ccc1OCC(=O)N1CCOCC1 | 0.175% (inactive)
O=C(Nc1ccccc1Oc1ccsc1C(=O)O)c1ccccc1F | 3.53% (inactive)
Cc1cc(C)nc(NC(N)=NCCc2c[nH]c3ccccc23)n1 | -15.7% (inactive)
CCOC(=O)c1[nH]cnc1C(=O)NC(C)C | -12.7% (inactive)
O=C1c2[nH]nc(-c3ccccc3)c2C(c2ccccc2)N1c1ccccc1 (configuration not stated) | 9.7% (inactive)
NS(=O)(=O)c1ccc(CNC(=O)c2cc(S(=O)(=O)N3CCOCC3)ccc2N2CCCC2)cc1 | 6.71% (inactive)
CCOc1ccc2oc(=O)cc(CN3CCOCC3)c2c1 | 5.59% (inactive)
Cc1cccc(NC(=O)c2ccc(OCc3c(C)noc3C)cc2)c1C | 21% (inactive)

Compound | activation
CCCNC(=O)c1ccccc1NC(=O)COc1ccc(OC)cc1 | -5.49% (inactive)
COc1ccc(Nc2nc(NCc3cccs3)nc3ccsc23)cc1OC | -8.88% (inactive)
COc1ccc(C(=O)/C=C2\NCCc3cc(OC)c(OC)cc32)cc1OC | -11.3% (inactive)
COC(=O)c1ccc(OC)c(OC2CCCC2)c1 | 11.1% (inactive)
Cc1cccc2nc(-c3ccco3)c(Nc3ccccc3)n12 | 3.49% (inactive)
Cc1ccc(C(=O)c2sc(Nc3ccccc3)c(C#N)c2N)cc1 | 10.1% (inactive)
CNc1ccc2ncc(-c3ccc(OC)c(OC)c3)n2n1 | 14.6% (inactive)
CCCCCCn1c(SCC(C)C)nc2c1c(=O)[nH]c(=O)n2C | 5.74% (inactive)
CC(C)CCn1c(N2CCCC2)nc2c1c(=O)[nH]c(=O)n2C | 28.9% (inactive)
CN(Cc1ccccc1)c1nc2c(c(=O)[nH]c(=O)n2C)n1Cc1ccccc1 | -4.81% (inactive)
Cn1c(=O)[nH]c(=O)c2c1nc(NC1CCCC1)n2Cc1ccccc1 | -2.64% (inactive)
C/C=C/Cn1c(N2CCCCCC2)nc2c1c(=O)[nH]c(=O)n2C | 2.02% (inactive)
C/C(Cl)=C/CSc1nc2c(c(=O)[nH]c(=O)n2C)n1C(C)C | 36% (inactive)
CCCN1C[C@@H](C)[C@@H](OC)CN(C)C(=O)c2ccc(NC(=O)c3cccc(F)c3)cc2OC[C@H]1C | -6.93% (inactive)
O=C(O)C1Cc2c([nH]c3ccccc23)C(c2ccc3c(c2)OCO3)N1 (configuration not stated) | 6.64% (inactive)
COc1cc2c(cc1OC)-c1cc(NCc3ccccn3)nc(=O)n1CC2 | -6.24% (inactive)
CCOc1ccc(CCNS(=O)(=O)c2cn(C)cn2)cc1OCC | -10.6% (inactive)
CC(=O)N1CCN(C(=O)COC(=O)c2ccc(S(C)(=O)=O)cc2)CC1 | 39.2% (inactive)
CC(C)(C)NC(=O)N1c2ccccc2Sc2ccccc21 | 11.4% (inactive)
CCn1ncc2c1C(=O)NC1c3ccccc3C(=O)N21 (configuration not stated) | 0.44% (inactive)
O=C(NNC(=O)c1cc2cc3ccccc3nc2s1)c1cccc(C(F)(F)F)c1 | -11% (inactive)
Cc1cc(C)cc(C(=O)NC(=S)Nc2ccc(-c3cc4ccccc4oc3=O)cc2)c1 | 13.7% (inactive)
C=CCn1c(-c2csc(-c3ccc(OC)c(OC)c3)n2)n[nH]c1=S | -1.01% (inactive)
COc1ccc(-c2nc(CCl)cs2)cc1OC | 5.17% (inactive)

Compound | activation
O=C(c1ccccc1)N(C(=O)c1ccccc1)N1CCCC1 | 3.14% (inactive)
CN(c1ccc(C(=O)N2CCN(Cc3ccccc3)CC2)cc1)S(=O)(=O)c1ccccc1 | -21.2% (inactive)
CCn1nc(NC(=O)c2ccco2)c2cc3ccccc3nc21 | 1.13% (inactive)
CCCn1nc(NC(=O)c2ccco2)c2cc3ccccc3nc21 | 4.53% (inactive)
O=C1c2cccnc2C(Nc2ccc(F)c(Cl)c2)N1Cc1cccs1 (configuration not stated) | -9.46% (inactive)
CCOc1cc(/C=N/NC(=O)CCn2nnc3ccccc32)ccc1O | 15.9% (inactive)
CCOc1ccccc1OCCC(=O)NNC(=O)Cn1nc(C)cc1C | 5.71% (inactive)
N#CCc1nn(-c2ccccc2)c2ncnc(N)c12 | -0.351% (inactive)
CN(C)CCCN(C(=O)c1ccco1)c1nc2c(F)cccc2s1 | 3.36% (inactive)
O=C(c1cccnc1)N(Cc1ccccc1)c1ccccc1 | 24% (inactive)
COc1ccc(-c2nc(N3CCC(C)CC3)[nH]c(=O)c2C#N)cc1 | -8.77% (inactive)
COc1ccc(-c2ccc(SCc3cccnc3)nn2)cc1OC | 7.88% (inactive)
CC(C)CCN(CC(=O)NCc1ccc(F)cc1)S(=O)(=O)c1ccccc1F | -21.4% (inactive)
O=C(NN(Cc1ccccc1)Cc1ccccc1)c1ccccc1 | -14.6% (inactive)
O=C(COC(=O)C1CCC1)NC(=O)c1ccccc1 | -4.65% (inactive)
O=C(O)c1ccc(S(=O)(=O)NCc2ccc3c(c2)OCO3)cc1 | -2.19% (inactive)
O=C(c1ccc2c(c1)OCO2)N1CCN(S(=O)(=O)c2ccccc2)CC1 | -5.95% (inactive)
OC(c1ccc(Cl)cc1)C(CN1CCOCC1)c1ccccc1 (configuration not stated) | -9.66% (inactive)
CC(C)OCC(O)CN1CCC(Cc2ccccc2)CC1 (configuration not stated) | -3.38% (inactive)
COC(=O)CN(c1cccc(C)c1)S(=O)(=O)c1ccccc1 | -3.43% (inactive)
COCCNC(=O)c1ccc(N(C)S(=O)(=O)c2ccc(OC)c(OC)c2)cc1 | 14.3% (inactive)
CCOc1ccc(-c2nc(CSc3nnc(N)s3)cs2)cc1OC | -24.8% (inactive)
C=CCNC(=O)COc1coc(CN2CCN(C(=O)c3ccco3)CC2)cc1=O | -8.24% (inactive)
C=C[C@@]1(C)CC(=O)[C@]2(O)[C@@]3(C)[C@@H](O)CCC(C)(C)[C@@H]3[C@H](O)[C@H](OC(C)=O)[C@@]2(C)O1 | 16.2% (inactive)
